In the library only some 2.3% were active in any assay of this set; here they are far more common.
IDH1 R132H inh: human IDH1 R132H inhibition; O75874; IDH1-R132H enzyme, NADPH consumption, diaphorase/resazurin fluorescence; Potency, µM (top dose mostly 76.6 µM), without a hit: top-dose activity change, negative = inhibition, most hits filed as inhibitors; 390,000 tested, 0.093% active; AID 602179; further: potency means the concentration at half of the fitted maximal effect; on the % scale 0 is the no-effect control and ±100 the full control effect; nearly all actives have a fitted effect of over 65% in size
Target sequence (O75874 whole entry R132H, stated change not applied): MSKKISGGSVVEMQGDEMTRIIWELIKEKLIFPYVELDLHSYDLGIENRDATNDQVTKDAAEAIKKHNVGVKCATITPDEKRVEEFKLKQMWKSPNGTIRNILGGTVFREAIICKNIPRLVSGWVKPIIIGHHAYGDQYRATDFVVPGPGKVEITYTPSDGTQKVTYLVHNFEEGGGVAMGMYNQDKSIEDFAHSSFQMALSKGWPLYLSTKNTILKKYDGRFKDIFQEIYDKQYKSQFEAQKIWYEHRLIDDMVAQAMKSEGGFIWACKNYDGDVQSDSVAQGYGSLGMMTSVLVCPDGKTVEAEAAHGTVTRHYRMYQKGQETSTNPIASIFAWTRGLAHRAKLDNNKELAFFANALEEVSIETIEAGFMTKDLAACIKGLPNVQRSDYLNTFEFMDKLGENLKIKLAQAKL
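IDH1-R132H (0.5 ug/mL) preincubated 30 min with compound, then NADPH (0.016 mM) and alpha-KG (2 mM) added; 80 min at RT, pH 7.5. Remaining NADPH coupled via diaphorase/resazurin to fluorescence (540/590 nm); concentration-response curves normalized to no-enzyme control.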
Nrf2 ARE act: activates Nrf2 signaling | AREc32 ARE-luciferase reporter (MCF7-derived line), luminescence, 24 h | 410,000 tested, 0.31% active | Potency, µM (doses to about 46.1 µM), for inactives: at the top dose activation, most hits filed as activators | AID 624171; further: potency means the concentration at half of the fitted maximal effect; % of control where 0% means no effect; nearly all actives have a fitted effect of over 65% in size
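Luminescent ARE reporter assay in AREc32_Fluc cells: overnight plating at 37 deg C, 24 hr compound incubation, Steady-Glo added, 30 min RT before reading.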
A549 viability: kills or reduces viability of A549 cells in Nrf2 counter-screen; A549 ARE-Fluc cells, CellTiter-Fluor viability, 18-24 h; Potency, µM (series often up to 46 µM), without a hit: top-dose activity change, negative = cytotoxicity, hits mostly inhibitors; 390,000 tested, 0.16% active; AID 504648; further: potency means the concentration at half of the fitted maximal effect; on the % scale 0 is the no-effect control and ±100 the full control effect
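Cytotoxicity counterscreen: CellTiter-Fluor fluorescence was measured in A549 ARE_Fluc cells after 18-24 h of compound exposure in a concentration series. The subsequent BugLite luminescent read reports ARE-luciferase activity.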
Nrf2 inh: Nrf2 pathway inhibition; A549 ARE-Fluc reporter, luciferase luminescence, 18-24 h; Potency, µM (titrated, usually from 46 µM), inactives show at the top dose activity change, negative = inhibition, actives largely listed as inhibitors; 360,000 tested, 2.1% active; AID 504444; further: potency means the concentration at half of the fitted maximal effect; on the % scale 0 is the no-effect control and ±100 the full control effect; nearly all actives have a fitted effect of over 60% in size
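Reporter: ARE-Fluc in A549. Exposure: 18-24 h, 37 °C, 5% CO2, 5% FBS OPTI-MEM. Readouts: fluorescent cytotoxicity (CellTiter-Fluor), then luminescent Nrf2 signal after BugLite.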
Anesthetic bind: candidate novel general anesthetic via apoferritin binding; P02791; apoferritin/1-aminoanthracene competitive binding, fluorescence; Potency, µM (top dose mostly 77.5 µM), without a hit: at the highest dose activity change, negative = displacement, most hits filed as inhibitors; 350,000 tested, 0.074% active; further: potency means the concentration at half of the fitted maximal effect; on the % scale 0 is the no-effect control and ±100 the full control effect; nearly all actives have a fitted effect of over 20% in size
Target sequence (P02791 2-175 limits assumed): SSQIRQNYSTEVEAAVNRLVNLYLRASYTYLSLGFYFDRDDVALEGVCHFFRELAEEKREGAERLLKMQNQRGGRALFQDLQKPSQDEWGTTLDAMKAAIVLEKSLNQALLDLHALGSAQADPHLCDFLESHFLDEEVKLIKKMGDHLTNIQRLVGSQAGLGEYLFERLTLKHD
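10 uM apoferritin + 50% sat. 1-AMA, PBS; cpd 10 min RT; Ex380/Em535 endpoint; normalized to free probe vs complex; 4-param Hill fit; propofol titration as pos. ctrl.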
Giardia kill: kills Giardia lamblia; Giardia lamblia trophozoite viability; activity change, % at 7.66 µM, hits read low; 340,000 tested, 0.15% active; AID 540267; in the data active means activity change below about -80%; inconclusive means between about -30% and that limit;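 further: parasites exposed to compound for two days anaerobically before the ATP read; on the % scale 0 is the no-effect control and ±100 the full control effect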
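Compounds were tested on trophozoites seeded at 100 cells/well and held 48 hrs at 37 deg C anaerobically. An ATP-based luminescent kit measured the remaining live cells.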
* hit, by the source's call; ? = inconclusive; . = no result shown; [ ] = remark or other dose. Unless noted, the call rests on the fitted dose curve; in most records, active means well fitted curve in the direction sought with a large enough effect; inconclusive means small, poorly fitted or top-dose-only effect, or another doubt; inactive means no such curve, though single readings can be large; an effect the other way counts as inactive or inconclusive.

SMILES	IDH1 R132H inh	Nrf2 ARE act	A549 viability	Nrf2 inh	Anesthetic bind	Giardia kill
CCN(CC)S(=O)(=O)c1ccc(C)c(NC(=S)N2CCN(c3ccccn3)CC2)c1	-3%	0%	4%	?	10%	3
Cc1ccc2c(c1)c(=O)c(C(=O)c1ccc3c(c1)OCO3)cn2Cc1ccc(Cl)cc1	-15%	3%	-14%	23µM*	-17%	.
CN(Cc1ccccn1)C(=O)c1cc(COc2ccc(F)c(F)c2)on1	-3%	9%	.	.	.	.
COc1ccc(CNC(=O)c2c(N)n(CCCN3CCOCC3)c3nc4ccccc4nc23)cc1	10%	-3%	.	16µM*	184%	24
COc1ccc(-c2oc3ncn(CCN4CCOCC4)c(=N)c3c2-c2ccc(OC)cc2)cc1	0%	0%	-23%	16µM*	8%	22
CCn1nnnc1NCc1ccc(OCc2ccc(F)cc2Cl)c(OC)c1	-10%	0%	-7%	21µM*	?	4
COc1ccc(C)cc1NC(=O)c1ccc2c(SCC(=O)O)c3c(nc2c1)CCCC3	0%	0%	9%	-22%	-3%	-2
CC(=O)c1cccc(NS(=O)(=O)c2ccc(N/C=C/C(=O)c3ccc(F)cc3)cc2)c1	4%	2%	?	?	-9%	8
COc1cc(CC(=O)Nc2cccc(S(=O)(=O)N(C)c3ccccc3)c2)cc(OC)c1OC	3%	5%	?	15µM*	.	-18
Cc1ccc(C(=O)N/N=C\c2ccc(-c3ccc(Cl)c(Cl)c3)o2)cn1	-6%	-3%	-17%	18µM*	-5%	-2
CC1CCc2nc(NC(=O)c3cc(C(C)(C)C)nn3C)sc2C1 (configuration not stated)	1%	0%	-1%	-14%	-3%	-9
CSc1cccc(NC(=O)C2CCN(S(=O)(=O)c3ccc4[nH]c5c(c4c3)CCCCC5)CC2)c1	-2%	0%	-4%	?	-3%	.
CC(C)(C)c1ccc(Cn2c(Cc3ccccc3)nc3ccccc32)cc1	-6%	4%	-11%	23µM*	78%	.
Nc1cc(-c2ccc(Br)cc2)nn1S(=O)(=O)c1ccccc1	7%	0%	-1%	3%	-12%	13
COc1ccccc1-c1noc(-c2ccc(NCc3ccco3)c([N+](=O)[O-])c2)n1	7%	20%	-3%	?	1%	.
O=[N+]([O-])c1ccc(Sc2cc[n+]([O-])c3ccccc23)c([N+](=O)[O-])c1	-2%	?	?	16µM*	-6%	20
O=C(c1cc2ccccc2o1)c1cccs1	5%	22µM*	0%	?	-17%	6
Cc1ccc(/C=C(\C#N)C(=O)Nc2ccccn2)o1	5%	14µM*	-7%	?	?	-11
Cc1ccc(NC(=O)c2ccc(=O)[nH]n2)cc1S(=O)(=O)Nc1ccc(SC(F)F)cc1	-14%	4%	-11%	21µM*	.	8
O=C(NNc1ccccc1)C(=O)NNS(=O)(=O)c1ccc([N+](=O)[O-])cc1	0%	1%	-15%	18µM*	-7%	6
O=C1c2ccccc2NC(c2ccccc2O)N1Cc1ccco1 (configuration not stated)	.	.	-2%	-10%	.	-23
CCOC(=O)C1CCN(c2c(C(=O)c3ccc(OC)cc3)cnc3ccccc23)CC1	13%	0%	?	?	40%	.
CC(=O)OCC(=O)[C@@]1(OC(C)=O)[C@H](C)C[C@H]2[C@@H]3C[C@H](F)C4=CC(=O)C=C[C@@]4(C)[C@]3(F)[C@H](O)C[C@@]21C	.	.	.	.	-11%[29.3 µM]	.
O=C1CCCC2=C1C1(CCSC1)N=C(Nc1nc3ccccc3o1)N2 (configuration not stated)	.	.	-2%	-5%	.	.
Nc1[nH]c2cc([N+](=O)[O-])ccc2c1-c1ccccn1	1%	3%	13µM*	-24%	-3%	-5
SMILES	IDH1 R132H inh	Nrf2 ARE act	A549 viability	Nrf2 inh	Anesthetic bind	Giardia kill
COCCn1c(C)cc(C(=O)COC(=O)c2ccccc2Br)c1C	3%	-1%	-3%	?	-21%	?
Cc1ccc(C(=O)Nc2cccc(C(F)(F)F)c2)cc1Nc1cncnc1	3%	0%	0%	?	-21%	-17
O=C(/C=C/c1c(F)cccc1Cl)Nc1ncccn1	4%	7.9µM*	-5%	?	-5%	-4
CCc1ccc(/C=C/C(=O)C2C(=O)c3ccccc3C2=O)cc1	2%	2%	-30%	?	?	-82*
COc1ccc(Cl)cc1NC(=O)c1c(NCc2cccnc2)sc2c1CCC(C)C2 (configuration not stated)	-1%	?	-2%	.	-20%	.
C[C@]12C=CC(=O)C=C1CCC1C2C(=O)C[C@]2(C)C1CC[C@]2(O)C(=O)CO (some centres not stated)	.	.	.	.	-7%	.
Cc1ccc(-c2nc3c(c(SCC(=O)Nc4ccccc4Cl)n2)Cc2c(CO)cnc(C)c2O3)cc1	0%	1%	10%	?	-1%	.
O=C(O)CNS(=O)(=O)c1ccc(Br)s1	-2%	0%	-14%	-7%	-7%	-2
CCOC(=O)N1CCN(c2nc(C(F)(F)F)nc3c(C)cc(C)cc23)CC1	5%	-1%	-10%	23µM*	-5%	-6
O=C1N=C(N2CCN(c3ccccc3)CC2)S/C1=C\c1cn[nH]c1-c1ccccc1	5%	2%	-1%	?	-8%	-2
O=C(Nc1cccnc1)c1ccc(Cl)c(S(=O)(=O)N2CCCCCC2)c1	-3%	2%	-5%[1.84 µM]	15µM*	?	0
N#C/C(=C\c1ccc(O)c([N+](=O)[O-])c1)c1nc2ccccc2s1	-3%	8%	15µM*	?	?	?
COc1ccc([C@H]2[C@H](c3ccccc3)C(=O)N2Cc2ccccc2)cc1COc1ccc(NC(C)=O)cc1	.	.	-3%	?	.	.
CCCC1NC(=O)c2cccnc2-n2c1nc1ccc(OC)cc1c2=O (configuration not stated)	-3%	0%	.	.	.	.
COc1ccccc1-c1c(C)nn2c(N3CCN(c4ccc(Cl)cc4)CC3)cc(C)nc12	-12%	-1%	-14%	.	-11%	.
COc1ccc(C(=O)Nc2cccc(-c3ccc4nncn4n3)c2)cc1OC	0%	3%	-3%	-16%	-5%	14
